# Experimental data reported in PubChem BioAssay AID623868 (Vanderbilt High Throughput Screening Facility, 2012).
# The whole screen tested about 2,100 compounds, of which about 760 (36%) were called active.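 How the source made its calls: active means thallium-flux fluorescence traces judged by eye to show enhanced or reduced glutamate response, manual score 1 or -1, so both directions (some results past the limit were not filed as active); inactive means the rest, including fluorescent or raised-baseline compounds.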 Only a sample is shown.
# Assay: thallium influx changes without GIRK channels – cell-based, HEK-293 rmGlu8, no GIRK, thallium flux, counter-screen for GIRK activator project, confirmation (AID 623868);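 further: extra codes mark interference with 3 for fluorescent and 4 for baseline rise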
# Conditions: thallium flux fluorescence, at 10 µM, actives lie on both sides, codes: 1 enhancer, -1 blocker, 0 none, thallium stimulus containing EC20 glutamate
row,Structure (SMILES),manual score
1,O=C1NC(=O)/C(=C\c2ccccc2Oc2ccc(F)c(F)c2)S1,0 (inactive)
2,CC(C)(C)c1nn(-c2ccccc2)c2[nH]c(=O)c(CNCc3ccc4c(c3)OCO4)cc12,-1 (active)
3,c1ccc(-c2nnc3n2NC(c2ccc4c(c2)OCO4)S3)cc1 (centres undefined),1 (active)
4,CC(C)CNC(=S)NC(=O)c1ccc([N+](=O)[O-])cc1,1 (active)
5,Cc1nc2ccc(NS(=O)(=O)c3ccc4c(c3)OCCO4)cc2s1,0 (inactive)
6,Cc1cc(C(=O)N2CCN(CCc3ccccc3)CC2)no1,0 (inactive)
7,O=C(Nc1nc(-c2ccccn2)cs1)c1ccc(Br)s1,1 (active)
8,Cc1cccc(/C=c2\s/c(=C\C(=O)C(C)(C)C)[nH]c2=O)c1,0 (inactive)
9,COc1cccc(NC(=O)Cn2nnc(C(=O)Nc3ccccc3)c2N)c1,0 (inactive)
10,CCOC(=O)c1cnc(SCC(=O)Nc2nc(C)c(C)s2)nc1N,0 (inactive)
11,OC(CNCC1CCCO1)Cn1c2ccc(Br)cc2c2cc(Br)ccc21 (centres undefined),0 (inactive)
12,CCOc1ccccc1OCCCCCc1c(C)n[nH]c1C,0 (inactive)
13,CCCCn1c(=S)[nH]c2c(oc3ccc(Cl)cc32)c1=O,1 (active)
14,O=C(COC(=O)CCC1CCCC1)Nc1nc2c(F)c(F)c(F)cc2s1,0 (inactive)
15,CN(C)CCCNC(=O)c1ccc(-c2nc(-c3ccc(Cl)cc3)cs2)cc1,0 (inactive)
16,Cc1cccc(/C=C/C(=O)c2cc(Br)ccc(=O)c2O)c1,1 (active)
17,Cc1cc(C(F)(F)F)c2c(=O)[nH]c(=O)n(Cc3ccccc3)c2n1,0 (inactive)
18,Cc1ccc(C(=O)N/N=C/C2=Cc3ccccc3OC2C)cc1 (centres undefined),1 (active)
19,O=C(Nc1ccc(F)c(F)c1)NC1CCCCC1,0 (inactive)
20,CCCCn1c(SCC(=O)Nc2ccc(OC)cc2)nc2ccc(N3CCOCC3)cc2c1=O,0 (inactive)
21,O=c1c2cc(F)ccc2[nH]c(=S)n1CCCN1CCOCC1,0 (inactive)
22,CC(NC(=O)C1CC=CCC1C(=O)O)C1CC2CCC1C2 (centres undefined),0 (inactive)
23,CCOc1ccccc1NC(=O)Nc1cccc(C(C)=O)c1,0 (inactive)

row,Structure (SMILES),manual score
1,CCN(CC)c1ccc2cc(-c3nc4ccccc4[nH]3)c(=O)oc2c1,3 (inactive)
2,COc1ccc(OC)c(-c2c3cc(O)c(=O)cc-3oc3cc(O)c(O)cc23)c1,0 (inactive)
3,Nc1sccc1C(=O)c1ccccc1,0 (inactive)
4,Cc1cc(NC(=O)c2ccccc2Oc2ccccc2)no1,-1 (active)
5,Cc1ccc(-c2cc(-c3cccs3)[nH]n2)c(O)c1,0 (inactive)
6,COc1cccc(C(=O)NC(=S)Nc2ccc3c4c(cccc24)CC3)c1,1 (active)
7,O=C(NC(=S)Nc1ccc2oc(-c3cccnc3)nc2c1)c1cccc(Cl)c1,0 (inactive)
8,CCOC(=O)c1c(NC(=O)CSc2nnc(-c3ccncc3)n2Cc2ccco2)sc(C(C)=O)c1C,-1 (active)
9,C=CCn1c(SCC(=O)Nc2sc(C)c(C)c2C(=O)OCC)nnc1-c1sc(N)nc1C,-1 (active)
10,O=C(NC(=S)Nc1ccc(N2CCCCC2)cc1)c1ccco1,1 (active)
11,CNC(=S)SCCOc1ccc(C)cc1,3 (inactive)
12,O=C(NC(=S)NCCC1=CCCCC1)c1cncc(Br)c1,1 (active)
13,Cc1ccc(NC(=O)COc2cccnc2[N+](=O)[O-])cc1S(=O)(=O)N1CCCCC1,0 (inactive)
14,CCc1nc(SCC(=O)Nc2nnc(CC)s2)c2c(C)c(C)sc2n1,1 (active)
15,Cn1c(CNc2nc3ccccc3n2CCN2CCCCC2)nc2ccccc21,0 (inactive)
16,CN=C1S/C(=C\c2cc(C)n(-c3ccccc3F)c2C)C(=O)N1C,0 (inactive)
17,O=C(Nc1nnc(-c2ccc(Cl)cc2)o1)C1=COCCO1,0.5 (inactive)
18,O=C(O)CCC(=O)NC1CCCCCCC1,0 (inactive)
19,COC(=O)[C@H](Cc1ccccc1)NC(=O)NCCC1=CCCCC1,0 (inactive)
20,CC(=O)Nc1cccc2c1C(=O)N(c1cccc(C)c1)C2=O,0 (inactive)
21,CCCCN1C(=O)c2ccccc2C1C(=O)NC1CCCC1 (centres undefined),0 (inactive)
22,CC1(C)CC(=O)C2=C(C1)NC(SCC(=O)Nc1ccccc1)=C(C#N)C2c1ccco1 (centres undefined),0.5 (inactive)
23,Cc1cccc(CSc2cccc3cccnc23)c1,1 (active)

row,Structure (SMILES),manual score
1,CS(=O)(=O)c1ccc2nc(NC(=O)C3C4C=CC(C4)C3C(=O)O)sc2c1 (centres undefined),0 (inactive)
2,CCOc1ccc(C(=O)NC(=S)N(Cc2ccccc2)Cc2ccccc2)cc1,1 (active)
3,CC(C)(C)NC(=O)C(=O)NNC(=O)c1ccc(C(C)(C)C)cc1,1 (active)
4,Cn1c(=O)c(NCCO)c2c3c(cccc31)C(=O)c1ccccc1-2,3 (inactive)
5,Fc1ccccc1/C=N/NC(=S)Nc1ccc(Cl)cc1Cl,0 (inactive)
6,Cn1c(=O)cc(OCCCC(=O)NCc2ccc3c(c2)OCO3)c2ccccc21,0 (inactive)
7,Cc1cc(NC(=O)c2c(F)cccc2Cl)n(-c2nc3ccccc3[nH]2)n1,0 (inactive)
8,C=CCN(CC=C)C(=S)NC(=O)c1ccc([N+](=O)[O-])cc1,1 (active)
9,O=C(NNC(=S)Nc1cccc(C(F)(F)F)c1)c1cccc(Cl)c1,0 (inactive)
10,CC(C)CCNC(=O)C(C)N(C(=O)Cn1nnc(-c2ccc(F)cc2)n1)C1CCCC1 (centres undefined),0 (inactive)
11,O=C(NNc1nc2ccccc2nc1C(F)(F)F)c1ccccc1,1 (active)
12,S=c1nc(-c2ccc(Br)cc2)oc2c1CCCC2,1 (active)
13,COC(=O)CSC1=NS(=O)(=O)c2ccccc21,0 (inactive)
14,Cc1cc(NC(=O)CSc2nc3ccccc3c(=O)n2Cc2ccccc2)no1,0 (inactive)
15,O=C(NC(=S)Nc1ccccc1N1CCCC1)c1ccc([N+](=O)[O-])cc1,1 (active)
16,CC1=NN(c2ccccc2)C(=O)C1C(=O)c1ccc(Cl)cc1 (centres undefined),1 (active)
17,O=C(NNC(=S)Nc1cccc2ccccc12)c1cccc(Br)c1,1 (active)
18,Nc1c(-c2ccccc2)cnn1-c1ccc(C(=O)O)cc1,0 (inactive)
19,CC1CCCC(NC(=O)Nc2cccs2)C1C (centres undefined),0 (inactive)
20,O=C(CCCCn1c(=O)c2ccccc2n(CC(=O)NC2CCCC2)c1=O)NCc1ccco1,0 (inactive)
21,CCCCOC(=O)c1ccc(NC(=S)NC(=O)c2c(Cl)cnn2CC)cc1,1 (active)
22,C=CCn1c(=S)[nH]c2ccc(Br)cc2c1=O,1 (active)
23,CC(C)CCNC(=O)C(C)N(Cc1ccc(F)cc1)C(=O)c1ccc(CN2CCCCC2)o1 (centres undefined),0 (inactive)
